From PubChem BioAssay come the findings set out here.

The assay can be described thus: small-molecule microarray binders of probe aLefty2, primary screen, biochemical, biotinylated probe, 635/667 nm fluorescence (AID 1094).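 Note: score merges spot fluorescence near 667 nm with spot signal-to-noise ratio.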 To be noted: higher = more signal.
On to `C=CCC(OC(C)=O)[C@@H]1[C@@H](N(Cc2cccc3ccccc23)C(=O)c2ccc(-c3ccccc3)cc2)c2cc(OCCCO)ccc2N1C(=O)Cc1ccc2ccccc2c1` (some centres undefined), for which the composite z-score is -0.145.
The figure for `O=C(NC1CC1)[C@@H]1c2ccccc2C(=O)N(Cc2ccc(OC(F)(F)F)cc2)[C@H]1c1ccc(CO)cc1` is -0.0943; for `O=C(NC1CC1)[C@@H]1c2ccccc2C(=O)N(CC23CC4CC(CC(C4)C2)C3)[C@H]1c1ccc(CO)cc1` it is -0.2.
The figure for `CC(=O)NCCCC[C@@H]1NC(=O)[C@H]2C[C@@H](C(=O)NCCCCCCNC(=O)CS)[C@@H](c3cccc(OCCO)c3)N2C1=O` is -0.0187; for `O=C1O[C@@H](c2ccccc2)[C@@H](c2ccccc2)N2[C@@H](c3ccc(OCCO)cc3)[C@]3(C(=O)Nc4ccc(C#CC5(O)CCCCCC5)cc43)[C@@H](C(=O)O)[C@H]12` it is -0.166.
In turn, `COC(=O)[C@@]1(Cc2ccccc2)[C@H]2c3cc(C(=O)N(C)C)n(Cc4ccc(C(F)(F)F)nc4)c3C[C@H]2CN1C(=O)c1ccccc1` showed a composite z-score of 0.348.
Next, `CN1C(=O)C2C(C1=O)C1C=C(c3ccc(CO)cc3)C2C(C2CC2)N1C` (centres undefined): -0.209.
Turning to `O=C1C=C(c2ccccc2)C(=O)C2=C1CC([C@H]1Oc3ccccc3S(=O)(=O)N3CCC[C@@H]13)=CC2`, the composite z-score was -0.183.
The figure for `C=C(COC)C(=O)CC[C@@H](OC(C)=O)c1ccccc1OCCO` is -0.117; for `COCCOC(=O)N1C(=O)[C@@]2(c3cc(C#CCCO)ccc31)[C@H](c1ccccc1OCCO)N1[C@H](c3ccccc3)[C@H](c3ccccc3)OC(=O)[C@H]1[C@@H]2C(N)=O` it is -0.123.
Next, `CCCCCCc1nc(Cc2cc(OC)c(OC)c(OC)c2)cc2c1[Si](C(C)C)(C(C)C)O[C@H]2c1ccccc1`: -0.176; `COC(=O)[C@]1(CCC(=O)OC(C)(C)C)N=C(c2ccc(OCCCO)cc2)O[C@@H]1c1ccccc1N=[N+]=[N-]`: 0.0664.
The figure for `C[C@@H]1ON(c2ccc(I)cc2)[C@H](c2cccc(NC(=O)OCC3c4ccccc4-c4ccccc43)c2)[C@H]1C(=O)N1C(=O)OC[C@H]1Cc1ccccc1` is 0.437.
Turning to `CC1CC/C=C\[C@H]2OC34C=CCN(C(C)(C)C)C(=O)[C@H]3N(CCCO)C(=O)[C@@H]4C2C(=O)O1` (some centres undefined), the composite z-score was -0.214.
Next, `COc1ccc([Si](C)(C)[C@H]2[C@H](CC(=O)N3Cc4ccccc4C[C@H]3CO)O[C@@]3(C(=O)N(c4ccccc4)c4ccccc43)[C@@H]2C)cc1`: -0.0088.
`CCCNC(=O)[C@@]1(Sc2ccc(C)cc2)CC(=O)N(Cc2ccccc2Cl)[C@@H]1c1ccc(CO)cc1I`: the composite z-score was determined as 0.328.
Next, `N#Cc1ccc(-c2cccc(=O)o2)cc1`: -0.212; `CCCCC(O)C1C=CC2C(=O)N(c3ccccc3)C(=O)C2N1Nc1ccccc1` (centres undefined): -0.0355.
Molecule `CC(C)=CCCC=C(C)C(O)C1C=CC2C(=O)N(c3ccccc3)C(=O)C2N1Nc1ccc(C#N)cc1` (centres undefined) registered a composite z-score of -0.152.
The figure for `COCCOC(=O)N1C(=O)[C@@]2(c3cc(C#CC4(O)CCCCCC4)ccc31)[C@H](c1ccc(O)cc1)N1[C@H](c3ccccc3)[C@H](c3ccccc3)OC(=O)[C@H]1[C@@H]2C(=O)N1CCCCCCC1` is 0.189; for `COCCOC(=O)N1C(=O)[C@@]2(c3cc(C#Cc4ccc(OC)cc4)ccc31)[C@H](c1ccc(OCCO)cc1)N1[C@H](c3ccccc3)[C@H](c3ccccc3)OC(=O)[C@H]1[C@@H]2C(=O)NC[C@H](O)c1ccccc1` it is 0.3; for `O=C(N1CCOCC1)[C@@]1(Cc2ccccc2)COC(c2ccc(OCCCO)cc2)=N1` it is 0.588.
Next, `COC(=O)c1cccc([C@H]2OC(=CC(=O)OC(C)C)C[C@@H](c3cccc(C(=O)OC)c3)O2)c1`: 0.272; `CN1C(=O)[C@@H]2[C@@H](CC(COc3ccccc3)=C3[C@@H](CCc4ccccc4)OB(O)C[C@@H]32)C1=O`: -0.205.
For the molecule `C=C(COC)C(=O)CC[C@@H](OC(=O)c1ccccc1-c1ccccc1C(=O)O)c1ccc(OCCO)cc1`, the composite z-score was -0.0341.
As to `C=C(CCCC)C(=O)CC[C@H](OC(=O)c1ccccc1-c1ccccc1C(=O)O)c1ccc(OCCO)cc1`, the composite z-score was -0.0563.
Next, `C[N+](C)(C)CCCC[C@@H]1NC(=O)[C@H]2C[C@@H](C(=O)NCCCCCNC(=O)CS)[C@@H](c3cccc(OCCO)c3)N2C1=O`: -0.152; `CC(C)NC(=O)[C@@]1(c2ccc([N+](=O)[O-])cc2)CC(=O)N(CC23CC4CC(CC(C4)C2)C3)[C@@H]1c1ccc(CO)cc1`: 0.707.
The figure for `CC(=O)OCC1C2CC[C@H]3C(OCc4ccc(F)cc4C(F)(F)F)OC[C@]4(C)[C@H]3C2=C(CN4C(=O)OC(C)(C)C)[C@H](C)C1COC(C)=O` (some centres undefined) is 0.054.
